From article PMC5869772, “Quantitative profiling of BATF family proteins/JUNB/IRF hetero-trimers using Spec-seq”

Key:
Assay in all cases: Spec-seq (EMSA and sequencing of bound and unbound bands); 100 nM BATFx-JUNB, 1 uM dsDNA library, 50 mM K acetate, 20 mM Tris-acetate, 10 mM Mg acetate, 100 ug/ml BSA, pH 7.9, 10% glycerol, 30 min on ice; native 9% PAGE at 4 C; low values mean tight binding
Conditions in all cases: protein: recombinant;recombinant; tags: N-terminal mCherry-TEV, cleaved off;C-terminal 6His; copies: 1;1; dsDNA, one strand shown
[1] = molecular target: T1, BATF;JUNB (human;human, UniProt Q16520;P17275 1-125;148-347, |)
T1 sequence 1: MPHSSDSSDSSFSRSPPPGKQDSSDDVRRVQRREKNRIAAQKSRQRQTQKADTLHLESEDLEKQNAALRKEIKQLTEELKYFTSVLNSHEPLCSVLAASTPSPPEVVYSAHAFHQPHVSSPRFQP
T1 sequence 2: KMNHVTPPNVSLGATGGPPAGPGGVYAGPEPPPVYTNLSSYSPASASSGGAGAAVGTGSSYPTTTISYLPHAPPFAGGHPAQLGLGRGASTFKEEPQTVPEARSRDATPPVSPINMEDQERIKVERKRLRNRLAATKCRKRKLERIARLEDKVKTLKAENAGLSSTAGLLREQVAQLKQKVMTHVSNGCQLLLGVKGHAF
Method in brief: (§1)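 The protein, at 100 nM, was incubated with 1 μM double-stranded degenerate DNA library for 30 min on ice in NEB Cutsmart buffer with 10% glycerol, then resolved by native 9% PAGE at 4 °C. Excised bound and unbound bands were PCR-barcoded and Illumina-sequenced, and each sequence's relative binding energy in kT is −ln of its bound/unbound read-count ratio.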

[2] = molecular target: T2, BATF2 (bZIP);JUNB (human;human, UniProt Q8N1L9;P17275 1-142;148-347, |)
T2 sequence 1: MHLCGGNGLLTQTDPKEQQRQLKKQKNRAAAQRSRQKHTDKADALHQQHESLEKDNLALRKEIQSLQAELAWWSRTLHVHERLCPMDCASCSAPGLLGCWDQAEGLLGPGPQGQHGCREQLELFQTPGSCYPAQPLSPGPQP
T2 sequence 2: T1 sequence 2
Method in brief: as §1

[3] = molecular target: T3, BATF3;JUNB (human;human, UniProt Q9NR55;P17275 1-127;148-347, |)
T3 sequence 1: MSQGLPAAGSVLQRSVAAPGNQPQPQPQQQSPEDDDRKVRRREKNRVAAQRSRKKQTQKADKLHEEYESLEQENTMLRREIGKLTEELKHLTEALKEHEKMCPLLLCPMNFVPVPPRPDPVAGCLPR
T3 sequence 2: T1 sequence 2
Method in brief: as §1

In the case of “GATAGTCTCATTTTCACCCCGTGAAATGAGTCACTTGTTCCATTACAGTATCTGT”, the binding signal [1] is reported as -0.822 kT, the binding signal [2] is reported as -0.342 kT and the binding signal [3] is reported as -1.03 kT.
“GATAGTCTCATTTTCACCCCGTGAAATGAGTCCGTTGTTCCATTACAGTATCTGT” gave a binding signal [1] of 0.231 kT, a binding signal [2] of 1.26 kT and a binding signal [3] of 1.04 kT.
“GATAGTCTCATTTTCACCCCGTGAAATGACGTCATTGTTCCATTACAGTATCTGT” showed a binding signal [1] of -1.05 kT, a binding signal [2] of -1.32 kT and a binding signal [3] of -1.75 kT.
In the case of “GATAGTCTCATTTTCACCCCGTGAAATGACTGATTTGTTCCATTACAGTATCTGT”, the binding signal [1] is reported as -0.224 kT, the binding signal [2] is reported as 0.321 kT and the binding signal [3] is reported as 0.106 kT.
In the case of “GATAGTCTCATTTTCACCCCGTGAAATGAGTCATTTGTTCCATTACAGTATCTGT”, the binding signal [1] is reported as -1.06 kT, the binding signal [2] is reported as -0.903 kT and the binding signal [3] is reported as -1.42 kT.
“GATAGTCTCATTTTCACCCCGTGAAATCGAGTCATTGTTCCATTACAGTATCTGT” showed a binding signal [1] of -0.54 kT, a binding signal [2] of 0.0512 kT and a binding signal [3] of -0.401 kT.
Work on “GATAGTCTCATTTTCACCCCGTGAAACTGAGTCATTGTTCCATTACAGTATCTGT” yielded a binding signal [1] of -1.39 kT, a binding signal [2] of -0.852 kT and a binding signal [3] of -1.63 kT.
“GATAGTCTCATTTTCACCCCGTGAAATGACTCATTTGTTCCATTACAGTATCTGT” showed a binding signal [1] of -0.896 kT, a binding signal [2] of -0.796 kT and a binding signal [3] of -1.24 kT.
Sequence “GATAGTCTCATTTTCACCCCGTGAAATGACGTCCTTGTTCCATTACAGTATCTGT” has a binding signal [1] of 0.097 kT, a binding signal [2] of 0.602 kT and a binding signal [3] of -0.0593 kT.
“GATAGTCTCATTTTCACCCCGTGAAAGGACGTCATTGTTCCATTACAGTATCTGT” gave a binding signal [1] of -0.227 kT, a binding signal [2] of 0.108 kT and a binding signal [3] of -0.474 kT.
“GATAGTCTCATTTTCACCCCGTGAAATGAGTCTCTTGTTCCATTACAGTATCTGT” gave a binding signal [1] of 0.273 kT, a binding signal [2] of 1.09 kT and a binding signal [3] of 0.936 kT.
With “GATAGTCTCATTTTCACCCCGTGAAATGCGTCATTTGTTCCATTACAGTATCTGT” the binding signal [1] was -0.941 kT, the binding signal [2] was -0.434 kT and the binding signal [3] was -1.03 kT.
“GATAGTCTCATTTTCACCCCGTGAAATGACATCATTGTTCCATTACAGTATCTGT” showed a binding signal [1] of -0.531 kT, a binding signal [2] of -0.296 kT and a binding signal [3] of -1.1 kT.
“GATAGTCTCATTTTCACCCCGTGAAAACGAGTCATTGTTCCATTACAGTATCTGT” was tested, and the binding signal [1] was -0.809 kT, the binding signal [2] was -0.0168 kT and the binding signal [3] was -0.328 kT.
“GATAGTCTCATTTTCACCCCGTGAAATGACTTATTTGTTCCATTACAGTATCTGT” gave a binding signal [1] of -0.08 kT, a binding signal [2] of 0.489 kT and a binding signal [3] of 0.185 kT.
Work on “GATAGTCTCATTTTCACCCCGTGAAATGACTGACTTGTTCCATTACAGTATCTGT” yielded a binding signal [1] of -0.088 kT, a binding signal [2] of 0.456 kT and a binding signal [3] of 0.305 kT.
In the case of “GATAGTCTCATTTTCACCCCGTGAAAGTTAGTCATTGTTCCATTACAGTATCTGT”, the binding signal [1] is reported as -0.763 kT, the binding signal [2] is reported as -0.0778 kT and the binding signal [3] is reported as -0.656 kT.
“GATAGTCTCATTTTCACCCCGTGAAATGACTCTTTTGTTCCATTACAGTATCTGT” was tested, and the binding signal [1] was 0.109 kT, the binding signal [2] was 0.673 kT and the binding signal [3] was 0.524 kT.
“GATAGTCTCATTTTCACCCCGTGAAATGAGGCAGTTGTTCCATTACAGTATCTGT” was tested, and the binding signal [1] was 0.781 kT, the binding signal [2] was 1.36 kT and the binding signal [3] was 1.27 kT.
“GATAGTCTCATTTTCACCCCGTGAAATGCCGTCATTGTTCCATTACAGTATCTGT” was tested, and the binding signal [1] was -0.311 kT, the binding signal [2] was 0.122 kT and the binding signal [3] was -0.649 kT.
For “GATAGTCTCATTTTCACCCCGTGAAATCAGTCATTTGTTCCATTACAGTATCTGT”, the binding signal [1] was -0.312 kT, the binding signal [2] was 0.249 kT and the binding signal [3] was -0.231 kT.
In the case of “GATAGTCTCATTTTCACCCCGTGAAATGACCCAGTTGTTCCATTACAGTATCTGT”, the binding signal [1] is reported as 0.583 kT, the binding signal [2] is reported as 1.09 kT and the binding signal [3] is reported as 1.02 kT.
“GATAGTCTCATTTTCACCCCGTGAAATTAGTCATTTGTTCCATTACAGTATCTGT” showed a binding signal [1] of -0.885 kT, a binding signal [2] of -0.599 kT and a binding signal [3] of -1.19 kT.
In the case of “GATAGTCTCATTTTCACCCCGTGAAATGACGCAATTGTTCCATTACAGTATCTGT”, the binding signal [1] is reported as -0.574 kT, the binding signal [2] is reported as -0.276 kT and the binding signal [3] is reported as -1.27 kT.
With “GATAGTCTCATTTTCACCCCGTGAAACCGAGTCATTGTTCCATTACAGTATCTGT” the binding signal [1] was -0.617 kT, the binding signal [2] was 0.173 kT and the binding signal [3] was -0.192 kT.
“GATAGTCTCATTTTCACCCCGTGAAATGAGTAACTTGTTCCATTACAGTATCTGT” was tested, and the binding signal [1] was -0.237 kT, the binding signal [2] was 0.714 kT and the binding signal [3] was 0.295 kT.
Sequence “GATAGTCTCATTTTCACCCCGTGAAATGAGGCACTTGTTCCATTACAGTATCTGT” has a binding signal [1] of 0.813 kT, a binding signal [2] of 1.32 kT and a binding signal [3] of 1.29 kT.
For “GATAGTCTCATTTTCACCCCGTGAAAATAAGTCATTGTTCCATTACAGTATCTGT”, the binding signal [1] was -0.448 kT, the binding signal [2] was -0.0249 kT and the binding signal [3] was -0.395 kT.
Sequence “GATAGTCTCATTTTCACCCCGTGAAAGTGGGTCATTGTTCCATTACAGTATCTGT” has a binding signal [1] of 0.393 kT, a binding signal [2] of 0.822 kT and a binding signal [3] of 0.613 kT.
“GATAGTCTCATTTTCACCCCGTGAAATGAGGCATTTGTTCCATTACAGTATCTGT” was tested, and the binding signal [1] was 0.568 kT, the binding signal [2] was 1.08 kT and the binding signal [3] was 0.744 kT.
“GATAGTCTCATTTTCACCCCGTGAAAGTGCGTCATTGTTCCATTACAGTATCTGT” gave a binding signal [1] of -0.695 kT, a binding signal [2] of -0.267 kT and a binding signal [3] of -0.851 kT.
For “GATAGTCTCATTTTCACCCCGTGAAATGACCCATTTGTTCCATTACAGTATCTGT”, the binding signal [1] was 0.311 kT, the binding signal [2] was 0.823 kT and the binding signal [3] was 0.67 kT.
“GATAGTCTCATTTTCACCCCGTGAAATGACTAATTTGTTCCATTACAGTATCTGT” was tested, and the binding signal [1] was -0.506 kT, the binding signal [2] was 0.0427 kT and the binding signal [3] was -0.424 kT.
“GATAGTCTCATTTTCACCCCGTGAAAGGACTCATTTGTTCCATTACAGTATCTGT” gave a binding signal [1] of 0.219 kT, a binding signal [2] of 0.9 kT and a binding signal [3] of 0.665 kT.
Work on “GATAGTCTCATTTTCACCCCGTGAAATGAGTCGGTTGTTCCATTACAGTATCTGT” yielded a binding signal [1] of 0.0858 kT, a binding signal [2] of 1.07 kT and a binding signal [3] of 0.619 kT.
“GATAGTCTCATTTTCACCCCGTGAAAATCAGTCATTGTTCCATTACAGTATCTGT” gave a binding signal [1] of -0.547 kT, a binding signal [2] of 0.0501 kT and a binding signal [3] of -0.272 kT.
“GATAGTCTCATTTTCACCCCGTGAAATGAGTCTGTTGTTCCATTACAGTATCTGT” showed a binding signal [1] of 0.124 kT, a binding signal [2] of 1.09 kT and a binding signal [3] of 0.723 kT.
Sequence “GATAGTCTCATTTTCACCCCGTGAAATGAGCCATTTGTTCCATTACAGTATCTGT” has a binding signal [1] of 0.392 kT, a binding signal [2] of 1.26 kT and a binding signal [3] of 0.914 kT.
